Source: PubChem BioAssay (Tox21)
Inconclusive results are not listed. Calls of active or inactive are those of the source. The call rests on the fitted dose curve; in most records, active means well fitted activation curve with a large enough effect in the repeat runs; inconclusive means weak or mixed curves; inactive means flat fitted curve, though single readings scatter.

assay: A CellTox Green Cytotoxicity Assay to monitor cytotoxicity in HEK293 cells - 8 hour (AID 1224884); conditions: CellTox Green fluorescence; series mostly up to 76.8 µM; cytotoxicity increase: at the top concentration; further: nearly all actives have a fitted effect of over 35% in size
Source text: National Center for Advancing Translational Sciences [NCATS]
NIH Chemical Genomics Center [NCGC]
U.S. Environmental Protection Agency [EPA]
National Institutes of Environmental Health Sciences [NIEHS]
National Toxicology Program [NTP]
Cell-based models are critical for drug discovery. Determining the natural cytotoxic effects resulting from test compounds is an essential research activity. A CellTox Green Cytotoxicity Assay to monitor cytotoxicity in real time of continues cell culture during 40 hours of the compound treatment was used to screen Tox21 10K library compounds in Hek293 cells. CellTox Green Cytotoxicity Assay is a nonlytic, homogeneous, biofluorescent method to measure cytotoxicity in cell culture after experimental manipulation. The assay system uses a proprietary asymmetric cyanine dye that is excluded from viable cells but preferentially stains the dead cell's DNA. […] Viable cells produce no appreciable increases in fluorescence. Therefore, the fluorescence signal produced by the binding interaction with dead cell DNA is proportional to cytotoxicity.
The mixture of Hek293 cell suspension and reagents were dispensed at 600cells/6 ul/well in 1536-well tissue culture treated black solid bottom plates using a Multidrop dispenser. After the assay plates were incubated at a 37 C/5% CO2 incubator for 5 hours, 23 nL of compounds dissolved in DMSO, positive and negative controls was transferred to the assay plate by a pintool work station. The plates were incubated at 37 C for 40 hours. The fluorescence intensity were measured at 0h, 8h, 16h, 24h, 32h and 40h time points using ViewLux plate reader during compound treatment.
On the % scale 0 is the no-effect control and ±100 the full control effect; potency means the concentration at half of the fitted maximal effect.

| SMILES | cytotoxicity increase | Potency |
| --- | --- | --- |
| CCCCN1C(=O)[C@@H]([C@H](O)C2CCCCC2)NC(=O)C12CCN(Cc1ccc(Oc3ccc(C(=O)O)cc3)cc1)CC2 | -1.19% (inactive) | – |
| O=c1cc(-c2ccc(O)cc2)oc2cc(O)cc(O)c12 | -8.69% (inactive) | – |
| CSc1cnc(C)cn1 | – | 63.3 µM (active) |
| O=C(Oc1ccccc1)c1ccccc1C(=O)Oc1ccccc1 | -13.4% (inactive) | – |
| CCN(Cc1cccnc1)C(=O)c1cccc(Cl)c1[C@]1(C)C(=O)N(Cc2ccc(OC)cc2OC)c2ccc(Cl)cc21 | 10.7% (inactive) | – |
| O=C1CCCCCN1SSN1CCCCCC1=O | 0.0698% (inactive) | – |
| Cc1c(C)c2c(c(C)c1OC(=O)CCC(=O)O)CC[C@@](C)(CCC[C@H](C)CCC[C@H](C)CCCC(C)C)O2 | -2.87% (inactive) | – |
| O=C(OCC1CO1)C1CCCCC1C(=O)OCC1CO1 (stereo not given) | -11.6% (inactive) | – |
| Oc1cc2ccccc2c2ccccc12 | 7.75% (inactive) | – |
| CCOC(=O)O[C@H](C)OC(=O)c1ccc2c(c1)cc(C(=O)NC1CCN(C(C)C)CC1)n2Cc1cc(-c2ccc(Cl)s2)on1 | – | 51.3 µM (active) |
| O=[N+]([O-])c1cc([N+](=O)[O-])c2ccc(S(=O)(=O)O)cc2c1O | 0.194% (inactive) | – |
| O=c1cccccc1O | -14.3% (inactive) | – |
| COc1ccc(C(=O)/C(Br)=C\C(=O)O)cc1 | -18.3% (inactive) | – |
| Cc1cccc(CN2CCN(C(c3ccccc3)c3ccc(Cl)cc3)CC2)c1 (stereo not given) | 6.01% [at 35.3 µM] (inactive) | – |
| C=C(C)C(=O)OCC(O)COc1ccc(C(C)(C)c2ccc(OCC(O)COC(=O)C(=C)C)cc2)cc1 (stereo not given) | -3.99% (inactive) | – |
| C=C(C)C(=O)OCC[N+](C)(C)C | 10.5% (inactive) | – |
| Cc1ccc2oc(CN(Cc3ccccc3)C(=O)Nc3c(F)cc(F)cc3F)c(-c3ccc(Cl)cc3)c2c1 | 0.428% (inactive) | – |
| OC1(c2ccc(Cl)c(C(F)(F)F)c2)CCN(CCCC(c2ccc(F)cc2)c2ccc(F)cc2)CC1 | – | 21.3 µM (active) |
| CC(C)=CCOc1ccc(/C=C/C(=O)c2ccc(OCC=C(C)C)cc2OCC(=O)O)cc1 | 1.69% [at 35.3 µM] (inactive) | – |
| CC(C)n1nc(-c2cc3cc(O)ccc3[nH]2)c2c(N)ncnc21 | -14.3% [at 35.3 µM] (inactive) | – |

| SMILES | cytotoxicity increase | Potency |
| --- | --- | --- |
| Oc1ccc2c(c1)-c1ccccc1C2 | 18.7% (inactive) | – |
| O=C(OCC(COC(=O)c1ccccc1)(COC(=O)c1ccccc1)COC(=O)c1ccccc1)c1ccccc1 | -4.08% (inactive) | – |
| O=[N+]([O-])c1cc(Cl)c(Cl)c(Cl)c1Cl | 8.74% (inactive) | – |
| C[n+]1cc2c3c(ccc2c2ccc4cc5c(cc4c21)OCO5)OCO3 | 16.5% [at 15.8 µM] (inactive) | – |
| CS(=O)(=O)CCNCc1ccc(-c2ccc3ncnc(Nc4ccc(OCc5cccc(F)c5)c(Cl)c4)c3c2)o1 | -11.4% [at 35.3 µM] (inactive) | – |
| Clc1ccc2n[nH]nc2c1 | -0.262% (inactive) | – |
| Clc1ccccc1C(c1ccccc1)(c1ccccc1)n1ccnc1 | 6.22% [at 35.3 µM] (inactive) | – |
| CN(C)[C@@H]1C(=O)C(C(N)=O)=C(O)[C@@]2(O)C(=O)C3=C(O)c4c(O)cccc4C[C@H]3C[C@@H]12 | -8.59% [at 35.3 µM] (inactive) | – |
| CCCCc1oc2ccc(NS(C)(=O)=O)cc2c1C(=O)c1ccc(OCCCN(CCCC)CCCC)cc1 | – | 23.9 µM (active) |
| CC[C@@]1(O)C(=O)OCc2c1cc1n(c2=O)Cc2c-1nc1ccccc1c2/C=N/OC(C)(C)C | -9.14% [at 35.3 µM] (inactive) | – |
| O=C(c1ccc(O)cc1O)c1ccc(O)cc1O | – | inactive |
| C[C@H](CCC(=O)O)[C@H]1CC[C@H]2[C@@H]3CC[C@@H]4C[C@H](O)CC[C@]4(C)[C@H]3CC[C@]12C | – | inactive |
| CCC1=C[C@@H]2CN(C1)Cc1c([nH]c3ccccc13)[C@@](C(=O)OC)(c1cc3c(cc1OC)N(C)[C@H]1[C@@](O)(C(=O)OC)[C@H](OC(C)=O)[C@]4(CC)C=CCN5CC[C@]31[C@@H]54)C2 | 0.311% [at 35.3 µM] (inactive) | – |
| O=C1C=CC(=O)N1c1ccc(Cc2ccc(N3C(=O)C=CC3=O)cc2)cc1 | – | 54.9 µM (active) |
| CCCCCCCCCCCCCCCCCC[N+](C)(C)Cc1ccccc1 | – | 19.7 µM (active) |
| O=Cc1cc(O)ccc1Br | 18.8% (inactive) | – |
| Cc1ccc(O)c(C(C)(C)C)c1 | – | inactive |
| Cc1cccc(N(C)C(=S)Oc2ccc3c(c2)C2CCC3C2)c1 (stereo not given) | -10.3% [at 35.3 µM] (inactive) | – |
| C[n+]1ccn(Cc2ccccc2)c1 | -17.5% (inactive) | – |
| CCCCCCCC/C=C\CCCCCCCCOCCO | -7.58% (inactive) | – |
